Measurements as given in the supplement of paper PMC8728848.
Shown is part of a subset that was picked to be rich in the strongest signals.

Assays:
Assay in all cases: glycan array binding signal (z-score within array); higher = stronger binding
Settings in all cases: glycan notation: IUPAC condensed, linker removed
[1] = molecular target: Fuc(a1-2)Gal(b1-3)GlcNAc6S
Procedure, shortened: (§1)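 Glycan array data came from 3228 arrays in the Consortium for Functional Glycomics database, and only arrays with an available protein sequence were kept. Glycan names were put into IUPAC-condensed notation, and columns mapping to the same glycan were averaged. The binding signal is a within-array Z-score, averaged across arrays of one protein sequence run at different concentrations or buffers and across linkers. A negative Z-score can be read as non-binding.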

[2] = molecular target: Fuc(a1-2)Gal(b1-4)GlcNAc(b1-2)Man(a1-3)[Fuc(a1-2)Gal(b1-4)GlcNAc(b1-2)Man(a1-6)]Man(b1-4)GlcNAc(b1-4)GlcNAc
Procedure, shortened: as §1

[3] = molecular target: Fuc(a1-2)Gal6S(b1-3)GlcNAc
Procedure, shortened: as §1

[4] = molecular target: Fuc(a1-2)[GalNAc(a1-3)]Gal(b1-4)Glc
Procedure, shortened: as §1

[5] = molecular target: Fuc(a1-2)[GalNAc(a1-3)]Gal(b1-4)GlcNAc(b1-2)Man(a1-3)[Fuc(a1-2)[GalNAc(a1-3)]Gal(b1-4)GlcNAc(b1-2)Man(a1-6)]Man(b1-4)GlcNAc(b1-4)GlcNAc
Procedure, shortened: as §1

[6] = molecular target: Fuc(a1-2)[GalNAc(b1-3)]Gal
Procedure, shortened: as §1

[7] = molecular target: Fuc(a1-3)[Gal(b1-4)]GlcNAc
Procedure, shortened: as §1

[8] = molecular target: Fuc(a1-3)[Gal(b1-4)]GlcNAc(b1-6)[Gal(b1-3)GlcNAc(b1-3)]Gal(b1-4)Glc
Procedure, shortened: as §1

[9] = molecular target: Fuc(a1-3)[Gal3S(b1-4)]GlcNAc6S
Procedure, shortened: as §1

[10] = molecular target: Gal(a1-3)Gal(b1-3)GlcNAc(b1-3)GalNAc
Procedure, shortened: as §1

[11] = molecular target: Gal(a1-3)Gal(b1-3)[Fuc(a1-4)]GlcNAc(b1-2)Man(a1-3)[Gal(a1-3)Gal(b1-3)[Fuc(a1-4)]GlcNAc(b1-2)Man(a1-6)]Man(b1-4)GlcNAc(b1-4)GlcNAc
Procedure, shortened: as §1

Gal(a1-3)GalNAc = molecular target: Gal(a1-3)GalNAc
Procedure, shortened: as §1

[12] = molecular target: Gal(b1-3)GlcNAc(b1-3)Gal(b1-3)GlcNAc
Procedure, shortened: as §1

[13] = molecular target: Gal(b1-3)GlcNAc(b1-3)Gal(b1-4)GlcNAc(b1-2)Man(a1-3)[Gal(b1-3)GlcNAc(b1-3)Gal(b1-4)GlcNAc(b1-2)Man(a1-6)]Man(b1-4)GlcNAc(b1-4)GlcNAc
Procedure, shortened: as §1

[14] = molecular target: Gal(b1-3)GlcNAc(b1-6)[Gal(b1-3)]GalNAc
Procedure, shortened: as §1

[15] = molecular target: Gal(b1-3)[Fuc(a1-4)]GlcNAc(b1-2)Man
Procedure, shortened: as §1

[16] = molecular target: Gal(b1-3)[Fuc(a1-4)]GlcNAc(b1-2)Man(a1-3)[Gal(b1-3)[Fuc(a1-4)]GlcNAc(b1-2)Man(a1-6)]Man(b1-4)GlcNAc(b1-4)[Fuc(a1-6)]GlcNAc
Procedure, shortened: as §1

[17] = molecular target: Gal(b1-3)[Fuc(a1-4)]GlcNAc(b1-3)Gal(b1-3)[Fuc(a1-4)]GlcNAc
Procedure, shortened: as §1

[18] = molecular target: Gal(b1-4)GlcNAc(b1-2)Man(a1-3)[GlcNAc(b1-2)Man(a1-6)]Man(b1-4)GlcNAc(b1-4)GlcNAc
Procedure, shortened: as §1

[19] = molecular target: Gal(b1-4)GlcNAc(b1-2)[Gal(b1-4)GlcNAc(b1-6)]Man(a1-6)[Gal(b1-4)GlcNAc(b1-2)Man(a1-3)]Man(b1-4)GlcNAc(b1-4)GlcNAc
Procedure, shortened: as §1

[20] = molecular target: Gal(b1-4)GlcNAc(b1-3)Gal(b1-4)Glc
Procedure, shortened: as §1

[21] = molecular target: Gal(b1-4)GlcNAc(b1-3)Gal(b1-4)GlcNAc(b1-2)Man(a1-3)[Gal(b1-4)GlcNAc(b1-3)Gal(b1-4)GlcNAc(b1-2)Man(a1-6)]Man(b1-4)GlcNAc(b1-4)GlcNAc
Procedure, shortened: as §1

[22] = molecular target: Gal(b1-4)GlcNAc(b1-3)Gal(b1-4)GlcNAc(b1-3)Gal(b1-4)GlcNAc(b1-2)[Gal(b1-4)GlcNAc(b1-3)Gal(b1-4)GlcNAc(b1-3)Gal(b1-4)GlcNAc(b1-6)]Man(a1-6)[Gal(b1-4)GlcNAc(b1-3)Gal(b1-4)GlcNAc(b1-3)Gal(b1-4)GlcNAc(b1-2)Man(a1-3)]Man(b1-4)GlcNAc(b1-4)[Fuc(a1-6)]GlcNAc
Procedure, shortened: as §1

[23] = molecular target: Gal(b1-4)GlcNAc(b1-3)Gal(b1-4)GlcNAc(b1-3)Gal(b1-4)GlcNAc(b1-3)Gal(b1-4)GlcNAc(b1-3)Gal(b1-4)GlcNAc(b1-2)Man(a1-3)[Gal(b1-4)GlcNAc(b1-3)Gal(b1-4)GlcNAc(b1-3)Gal(b1-4)GlcNAc(b1-3)Gal(b1-4)GlcNAc(b1-3)Gal(b1-4)GlcNAc(b1-2)Man(a1-6)]Man(b1-4)GlcNAc(b1-4)GlcNAc
Procedure, shortened: as §1

[24] = molecular target: Gal(b1-4)GlcNAc(b1-3)Gal(b1-4)GlcNAc(b1-3)Gal(b1-4)GlcNAc(b1-3)Gal(b1-4)GlcNAc(b1-3)Gal(b1-4)GlcNAc(b1-2)[Gal(b1-4)GlcNAc(b1-3)Gal(b1-4)GlcNAc(b1-3)Gal(b1-4)GlcNAc(b1-3)Gal(b1-4)GlcNAc(b1-3)Gal(b1-4)GlcNAc(b1-6)]Man(a1-6)[Gal(b1-4)GlcNAc(b1-3)Gal(b1-4)GlcNAc(b1-3)Gal(b1-4)GlcNAc(b1-3)Gal(b1-4)GlcNAc(b1-3)Gal(b1-4)GlcNAc(b1-2)Man(a1-3)]Man(b1-4)GlcNAc(b1-4)[Fuc(a1-6)]GlcNAc
Procedure, shortened: as §1

[25] = molecular target: Gal3S(b1-4)[Fuc(a1-3)]Glc6S
Procedure, shortened: as §1

[26] = molecular target: Gal3S(b1-4)[Fuc(a1-3)]GlcNAc6S
Procedure, shortened: as §1

Gal3S6S(b1-4)GlcNAc = molecular target: Gal3S6S(b1-4)GlcNAc
Procedure, shortened: as §1

Gal6S(b1-4)Glc6S = molecular target: Gal6S(b1-4)Glc6S
Procedure, shortened: as §1

Gal6S(b1-4)GlcNAc6S = molecular target: Gal6S(b1-4)GlcNAc6S
Procedure, shortened: as §1

[27] = molecular target: GalNAc(b1-4)GlcNAc(b1-2)Man(a1-3)[GalNAc(b1-4)GlcNAc(b1-2)Man(a1-6)]Man(b1-4)GlcNAc(b1-4)GlcNAc
Procedure, shortened: as §1

[28] = molecular target: GlcNAc(a1-4)Gal(b1-4)GlcNAc(b1-3)Gal(b1-4)GlcNAc
Procedure, shortened: as §1

[29] = molecular target: GlcNAc(b1-3)Gal(b1-4)GlcNAc(b1-2)Man(a1-3)[GlcNAc(b1-3)Gal(b1-4)GlcNAc(b1-2)Man(a1-6)]Man(b1-4)GlcNAc(b1-4)[Fuc(a1-6)]GlcNAc
Procedure, shortened: as §1

[30] = molecular target: GlcNAc(b1-3)Gal(b1-4)GlcNAc(b1-3)Gal(b1-4)GlcNAc(b1-3)Gal(b1-4)GlcNAc(b1-2)Man(a1-3)[GlcNAc(b1-3)Gal(b1-4)GlcNAc(b1-3)Gal(b1-4)GlcNAc(b1-3)Gal(b1-4)GlcNAc(b1-2)Man(a1-6)]Man(b1-4)GlcNAc(b1-4)[Fuc(a1-6)]GlcNAc
Procedure, shortened: as §1

GlcNAc(b1-3)Man = molecular target: GlcNAc(b1-3)Man
Procedure, shortened: as §1

[31] = molecular target: GlcNAc(b1-3)[GlcNAc(b1-4)][GlcNAc(b1-6)]GlcNAc
Procedure, shortened: as §1

[32] = molecular target: GlcNAc(b1-4)Gal(b1-4)GlcNAc
Procedure, shortened: as §1

[33] = molecular target: GlcNAc(b1-4)GlcNAc(b1-4)GlcNAc
Procedure, shortened: as §1

[34] = molecular target: GlcNAc(b1-4)GlcNAc(b1-4)GlcNAc(b1-4)GlcNAc(b1-4)GlcNAc(b1-4)GlcNAc
Procedure, shortened: as §1

[35] = molecular target: Neu5Ac(a2-3)Gal(b1-3)GlcNAc(b1-2)Man(a1-3)[GlcNAc(b1-4)][Neu5Ac(a2-3)Gal(b1-3)GlcNAc(b1-2)Man(a1-6)]Man(b1-4)GlcNAc(b1-4)GlcNAc
Procedure, shortened: as §1

[36] = molecular target: Neu5Ac(a2-3)Gal(b1-4)GlcNAc(b1-2)Man(a1-3)[Neu5Ac(a2-6)Gal(b1-4)GlcNAc(b1-2)Man(a1-6)]Man(b1-4)GlcNAc(b1-4)GlcNAc
Procedure, shortened: as §1

[37] = molecular target: Neu5Ac(a2-3)Gal6S(b1-4)GlcNAc
Procedure, shortened: as §1

[38] = molecular target: Neu5Ac(a2-3)[GalNAc(b1-4)]Gal(b1-4)GlcNAc
Procedure, shortened: as §1

Neu5Ac(a2-6)Gal = molecular target: Neu5Ac(a2-6)Gal
Procedure, shortened: as §1

[39] = molecular target: Neu5Ac(a2-6)Gal(b1-4)GlcNAc(b1-2)Man(a1-3)Man(b1-4)GlcNAc(b1-4)GlcNAc
Procedure, shortened: as §1

[40] = molecular target: Neu5Ac(a2-6)Gal(b1-4)GlcNAc(b1-2)Man(a1-3)[Neu5Ac(a2-3)Gal(b1-4)GlcNAc(b1-2)Man(a1-6)]Man(b1-4)GlcNAc(b1-4)GlcNAc
Procedure, shortened: as §1

[41] = molecular target: Neu5Ac(a2-6)Gal(b1-4)GlcNAc(b1-2)Man(a1-3)[Neu5Ac(a2-6)Gal(b1-4)GlcNAc(b1-2)Man(a1-6)]Man(b1-4)GlcNAc(b1-4)[Fuc(a1-6)]GlcNAc
Procedure, shortened: as §1

[42] = molecular target: Neu5Ac(a2-6)Gal(b1-4)GlcNAc(b1-3)Gal(b1-4)GlcNAc(b1-3)Gal(b1-4)GlcNAc(b1-2)Man(a1-3)[Neu5Ac(a2-6)Gal(b1-4)GlcNAc(b1-3)Gal(b1-4)GlcNAc(b1-3)Gal(b1-4)GlcNAc(b1-2)Man(a1-6)]GalNAc
Procedure, shortened: as §1

B1: CLECb-Precomplexed (Mus musculus), P43025 (protein)
chain: MAKNGLVLCILVVSLLLDQTDGYPSRMKARKHSKRRVKAKDDDLKSQVEKLWREVNALKEMQALQTVCLRGTKVHKKCYLASEGLKHYHEANEDCISKGGTLVVPRNSDEINALRDYGKRSLPGVNDFWLGINDMVTEGKFLDVHGFAVSFLNWDRAQPSGGKRENCVLFSQSAQGKWSDEACRSSKRYICEFIIPTRTRPLEQKLISEEDLAANDILDYKDDDDKV
glycan array binding signal (z-score) [1]: -0.588
glycan array binding signal (z-score) [2]: 2.16
glycan array binding signal (z-score) [3]: -0.377
glycan array binding signal (z-score) [4]: -0.431
glycan array binding signal (z-score) [5]: -0.336
glycan array binding signal (z-score) [6]: -0.291
glycan array binding signal (z-score) [7]: 0.129
glycan array binding signal (z-score) [8]: 0.092
glycan array binding signal (z-score) [9]: -0.231
glycan array binding signal (z-score) [10]: 0.142
glycan array binding signal (z-score) [11]: 9.55
glycan array binding signal (z-score) (Gal(a1-3)GalNAc): -0.387
glycan array binding signal (z-score) [12]: -0.229
glycan array binding signal (z-score) [13]: 0.774
glycan array binding signal (z-score) [14]: -0.462
glycan array binding signal (z-score) [15]: -0.166
glycan array binding signal (z-score) [16]: 2.08
glycan array binding signal (z-score) [17]: 0.004
glycan array binding signal (z-score) [18]: -0.209
glycan array binding signal (z-score) [19]: 2.03
glycan array binding signal (z-score) [20]: -0.229
glycan array binding signal (z-score) [21]: 2.63
glycan array binding signal (z-score) [22]: 3.07
glycan array binding signal (z-score) [23]: 2.1
glycan array binding signal (z-score) [24]: 11.2
glycan array binding signal (z-score) [25]: 3.47
glycan array binding signal (z-score) [26]: 0.004
glycan array binding signal (z-score) (Gal3S6S(b1-4)GlcNAc): -0.251
glycan array binding signal (z-score) (Gal6S(b1-4)Glc6S): 0.254
glycan array binding signal (z-score) (Gal6S(b1-4)GlcNAc6S): 0.049
glycan array binding signal (z-score) [27]: 0.242
glycan array binding signal (z-score) [28]: -0.295
glycan array binding signal (z-score) [29]: -0.522
glycan array binding signal (z-score) [30]: -0.255
glycan array binding signal (z-score) (GlcNAc(b1-3)Man): -0.185
glycan array binding signal (z-score) [31]: -0.456
glycan array binding signal (z-score) [32]: -0.159
glycan array binding signal (z-score) [33]: -0.15
glycan array binding signal (z-score) [34]: -0.322
glycan array binding signal (z-score) [35]: -0.444
glycan array binding signal (z-score) [36]: -0.245
glycan array binding signal (z-score) [37]: -0.618
glycan array binding signal (z-score) [38]: -0.321
glycan array binding signal (z-score) (Neu5Ac(a2-6)Gal): -0.301
glycan array binding signal (z-score) [39]: 0.007
glycan array binding signal (z-score) [40]: -0.03
glycan array binding signal (z-score) [41]: 2.94
glycan array binding signal (z-score) [42]: 3.49
